This is an account of results in PubChem BioAssay (NCI).

Test systems include MOLT-4 leukemia; SR leukemia; HCT-116 colon; HCC-2998 colon; NCI-H322M lung; COLO 205 colon; MDA-MB-231 breast; PC-3 prostate; LOX IMVI melanoma; MDA-MB-435 melanoma; SW-620 colon; KM12 colon; HOP-92 NSCLC; NCI-H522 lung; IGROV1 ovarian; T-47D breast; A498 renal; RPMI-8226 leukemia; HS 578T breast.
Assay in all cases: NCI-60 one-dose screen, 48 h (100 = growth as untreated, 0 = no growth, -100 = all killed)
Conditions in all cases: 10 µM

The structures appear in SMILES notation. Compounds without any hit were thinned out: in the full panel of roughly 83,000, 20% have a hit.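 Results are percent growth after 48 hours of single-concentration exposure. 100 means growth as in untreated cells, lower positive values show inhibition; negative values down to -100 show cell death.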 A number with no mark means an inactive call. Active and inactive are the calls of the source. How the source made its calls: active means growth percent below 10; inactive means the rest.

For the molecule `O=C(/C=C/c1ccc(Cl)cc1)c1nc2ccccc2n1Cc1ccc(Br)cc1`, the growth in the assay with MOLT-4 leukemia was -0.283% (active); in the assay with SR leukemia it was 5.41% (active); in the assay with HCT-116 colon, 33.1%; with HCC-2998 colon it was 65.3%.
Consider `C=CC[Se]C(=O)c1ccc(C(=O)[Se]CC=C)s1`, for which the growth in the assay on NCI-H322M lung is -63.7% (active); with COLO 205 colon, -64.7% (active); in the assay with MDA-MB-231 breast, -36.4% (active); with PC-3 prostate it was -58.2% (active); in the assay with LOX IMVI melanoma it was -75.6% (active); with MOLT-4 leukemia, -13.9% (active). Moreover, the growth is -30% (active) with SR leukemia, -82.8% (active) in the assay on MDA-MB-435 melanoma, -77.4% (active) with SW-620 colon and -85.1% (active) in the assay with KM12 colon.
Turning to `C#CC[Se]C(=O)c1ccc2n[se]nc2c1`, the growth was 77% in the assay with HOP-92 NSCLC; 51.9% in the assay on NCI-H522 lung; 58.6% with COLO 205 colon; 39.6% in the assay on PC-3 prostate; 22.9% with MOLT-4 leukemia; 3.84% (active) with SR leukemia. Besides, the values for the growth in the assay on IGROV1 ovarian and with HCC-2998 colon were 77.7% and 95.8%, respectively.
For `C[C@H]1[C@@H](CC(=O)N[C@@H](Cc2coc3ccccc23)B(O)O)O[C@@H]2OC3(C)CC[C@H]4[C@H](C)CC[C@@H]1[C@@]24OO3`, the growth in the assay on NCI-H522 lung was -74.5% (active); in the assay on MDA-MB-231 breast, -92% (active); with LOX IMVI melanoma, -92.3% (active); with MOLT-4 leukemia it was 8.41% (active); with SR leukemia, 17.4%; in the assay with T-47D breast, -27.7% (active). Moreover, the growth in the assay on MDA-MB-435 melanoma is -53.8% (active); in the assay on SW-620 colon, 2.66% (active); in the assay on HCT-116 colon, -85.3% (active); with HCC-2998 colon, -97.2% (active).
As for `N#C[Se]CC(=O)Nc1cccc(C(F)(F)F)c1`, the growth in the assay on COLO 205 colon was -1.16% (active); with A498 renal, -69.6% (active); with MOLT-4 leukemia it was 9.42% (active); with SR leukemia, 18.5%; with RPMI-8226 leukemia it was 10.2%; with IGROV1 ovarian it was -64.5% (active). Further, the values for the growth in the assay with MDA-MB-435 melanoma and in the assay on HCC-2998 colon were -18.1% (active) and 54.7%, respectively.
As for `CC1=C2C(=C[C@@](C)(COP(=O)(Oc3ccccc3)Oc3ccccc3)[C@@H]2O)C(=O)[C@@](C)(O)C12CC2`, the growth with HOP-92 NSCLC was -44.8% (active); with COLO 205 colon, -95.8% (active); in the assay on MDA-MB-231 breast, -79.2% (active); in the assay with LOX IMVI melanoma, -76.3% (active); in the assay on A498 renal, -39.4% (active); in the assay with RPMI-8226 leukemia, 9.34% (active). Besides, the growth is 29.8% in the assay with SW-620 colon and 0.872% (active) in the assay on HCT-116 colon.
With `CC(C)N=C([Se])NC(=O)c1cccs1`, the growth with NCI-H322M lung was -2.73% (active); in the assay with NCI-H522 lung it was 41.1%; with COLO 205 colon, 84.7%; in the assay on A498 renal, 36.6%; with MOLT-4 leukemia, 15.4%; with SR leukemia, 2.39% (active). The growth is 79.4% with T-47D breast and 13.3% in the assay with HCT-116 colon.
Take `C[C@H]1[C@H](OC(=O)CCC(=O)N(CCCc2cn(-c3ccc(CN4CCOCC4)cc3)nn2)CCNc2ccnc3cc(Cl)ccc23)O[C@@H]2OC3(C)CC[C@H]4[C@H](C)CC[C@@H]1[C@@]24OO3`: the growth with NCI-H322M lung was 20.9%; with NCI-H522 lung, -22.3% (active); with COLO 205 colon, -30.1% (active); in the assay with MDA-MB-231 breast it was 42.5%; in the assay on PC-3 prostate it was 29.2%; in the assay on LOX IMVI melanoma it was 7.19% (active). In addition, the growth in the assay with MOLT-4 leukemia is -4.26% (active); with SR leukemia, -17.8% (active); with HS 578T breast, 9.17% (active); with MDA-MB-435 melanoma, 18.4%; in the assay with SW-620 colon it was 25.5%.
`O=C(/C=C/c1ccc(F)cc1)c1nc2ccccc2n1Cc1ccc(Br)cc1`: the growth in the assay with NCI-H322M lung is -24.8% (active); in the assay on PC-3 prostate, -39.4% (active); in the assay with MOLT-4 leukemia it was -13.4% (active); with SR leukemia, -19.5% (active); in the assay on T-47D breast it was -52.5% (active); in the assay with MDA-MB-435 melanoma, -74% (active). Besides, the growth with KM12 colon is -25.3% (active).
